# SW480 rerep – A quantitative high throughput screen for small molecules that induce DNA re-replication in SW480 colon adenocarcinoma cells; SW480 DNA re-replication, Hoechst DNA content imaging, 48 h; Potency, µM (highest dose often 46.1 µM), without a hit: at the highest dose re-replication activation, hits mostly activators; 1.8% of 340,000 active; AID 624297, 2012; note: potency is the fitted concentration of half-maximal effect; % of control where 0% means no effect; nearly all actives have a fitted effect of over 55% in size
#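 First, 250 cells per well were seeded. Next, compound or vehicle (23 nL) was pinned in, plates sat 48 hr at 37 C. Finally Hoechst was added for 40 min before fluorescence scanning.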
# IL-1B inflam inh – qHTS for Inhibitors of Inflammasome Signaling: IL-1-beta AlphaLISA Primary Screen. THP-1 LPS/ATP IL-1B secretion, AlphaLISA, 16 h; stronger effect = lower value. activity change, % at 57.5 µM. 4.7% of 360,000 active; in the data active = activity change below about -50%; inconclusive = mostly about -30% to -49%; note: % is set by controls: 0 for no effect and ±100 for the full control effect
#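 Secreted IL-1B measured by AlphaLISA bead assay after 16 h compound exposure of THP-1 cells; compounds (final up to 57.5 uM) added 1 h before LPS (250 ng/mL) and ATP (1.25 mM) stimulation; lower signal means less secretion.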
# BCR signal inh – qHTS Assay to Find Inhibitors of Chronic Active B-Cell Receptor Signaling. ABC-DLBCL IkBa-CBG/CBR reporter, luminescence ratio, 4 h. Potency, µM (doses to about 46.1 µM), inactives show at the highest dose activity change, negative = inhibition, actives largely listed as inhibitors. 0.05% of 340,000 active; active = well fitted inhibition curve with a large enough effect in the signal ratio, with a control signal flat, not every such curve was filed as active; inconclusive = small, poorly fitted or top-dose-only effect, or effect the other way, or a change in a side signal; the % refers to the signal ratio;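 note: potency is the fitted concentration of half-maximal effect; plate controls were basal doxycycline-induced cells for no effect and cells given 10 µM MG132 for full effect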
#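 TMD8 human ABC-DLBCL cells with doxycycline-inducible IκBα–green luciferase fusion and unfused red luciferase, in 0.5% FBS medium; compounds up to 46 uM, 4 h at 37C. Green/red luminescence ratio, filter-overlap corrected, fitted to concentration-response curves.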
# DT40 TDP1 no CPT – qHTS for Inhibitors of human tyrosyl-DNA phosphodiesterase 1 (TDP1): qHTS in cells in absence of CPT; DT40 Tdp1-/- hTDP1 cells, no CPT, ATP luminescence, 48 h; Potency, µM (titrated, usually from 46.2 µM), for inactives: top-dose activity change, negative = growth inhibition, usual class: inhibitors; 15% of 420,000 active; note: potency is the fitted concentration of half-maximal effect; % is set by controls: 0 for no effect and ±100 for the full control effect; nearly all actives have a fitted effect of over 55% in size
#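 Growth of hTDP1-complemented DT40 Tdp1-knockout cells is measured by ATP luminescence after at least 48 hr compound exposure at 37 °C, with DMSO substituting for the 20 nM CPT used in the parallel screen.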
# TDP1 cell CPT – qHTS for Inhibitors of human tyrosyl-DNA phosphodiesterase 1 (TDP1): qHTS in cells in presence of CPT; chicken DT40 Tdp1-/-;hTDP1 cells + 20 nM CPT, ATP luminescence, 48 h; Potency, µM (series often up to 46.2 µM), without a hit: at the top dose activity change, negative = growth inhibition, most hits filed as inhibitors; 12% of 420,000 active; note: potency is the fitted concentration of half-maximal effect; % is set by controls: 0 for no effect and ±100 for the full control effect; nearly all actives have a fitted effect of over 55% in size
#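 Cell growth measured by CellTiter-Glo luminescence after a minimum 48 h, 37 C compound exposure with 20 nM CPT in Tdp1-knockout DT40 cells stably expressing hTDP1, seeded 400/well; qHTS titration format.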
# MCF10A rerep – A quantitative high throughput screen for small molecules that induce DNA re-replication in MCF 10a normal breast cells | MCF 10A DNA re-replication, Hoechst nuclear intensity, 48 h | Potency, µM (titrated, usually from 46.1 µM), without a hit: top-dose activity, positive = re-replication, hits mostly activators | 2.9% of 350,000 active | AID 624296, 2012; note: potency is the fitted concentration of half-maximal effect; % of control where 0% means no effect; nearly all actives have a fitted effect of over 50% in size
# * hit, by the source's call; ? = inconclusive; · = not tested or not shown; [ ] = dose if it differs, or a comment. Shown are actives, neighbours in structure and some others; about 19% of the full set was active somewhere. Unless noted, calls come from the whole dose curve; as a rule, active = well fitted curve in the direction sought with a large enough effect; inconclusive = small, poorly fitted or top-dose-only effect, or another doubt; inactive = no such curve, though single readings can be large; an effect the other way counts as inactive or inconclusive.
SMILES,SW480 rerep,IL-1B inflam inh,BCR signal inh,DT40 TDP1 no CPT,TDP1 cell CPT,MCF10A rerep
O=C(Nc1ccc(C(F)(F)F)cc1)OC1CN2CCC1CC2 (configuration not stated),23%,-13,7%,?,-28%,?
NC(=O)c1cn(C2CCCCC2)c2ccccc2c1=O,8%,-18,-2%,-8%,?,2%
COC(=O)c1cc2c(cn1)[nH]c1ccccc12,·,·,·,0%,21%,·
O=C(NN=Cc1ccc(N(CCCl)CCCl)cc1)c1cccc([N+](=O)[O-])c1,16%,-5,·,?,?,18%
CC(C)c1cccc(C(C)C)c1OC(=O)NC(=O)c1c(F)cccc1F,2%,4,?,-25%,?,-2%
CC(N)C(=O)NC1C2C(=C(O)CC(O)C2O)C(=O)OC1(C)C(Cl)Cl (configuration not stated),?,-100*,·,0.16µM*,0.18µM*,?
COC(=O)CC1=C(C(=O)OC)C2(C(=O)Nc3c(C)cccc32)C(C#N)=C(N)O1 (configuration not stated),2%,0,2%,?,-30%,1%
Cc1ccc(-c2cc(-c3ccc(C)cc3)[n+](-c3ccc(C(=O)O)cc3)c(-c3ccc(C)cc3)c2)cc1,1%,-9,-29%,-22%,-15%,?
CC1O[C@@H](OC2CC[C@@]3(C=O)C4CC[C@]5(C)C(C6=CC(=O)OC6)CC[C@@]5(O)C4CC[C@]3(O)C2)C(O)C(O)C1O (some centres not stated),·,·,·,0.58µM*,0.46µM*,·
NC1(C(=O)O)CCCc2ccc(N(CCCl)CCCl)cc21 (configuration not stated),?,14,·,2.3µM*,1.6µM*,?
CCC1=Nc2cc(C(=O)N3CCC4(CC3)OCCO4)ccc2Sc2ccccc21,-13%,4,5%,?,?,3%
Cc1ccc(Cn2cccc(C(=O)Nc3ccc4c(c3)OCCO4)c2=O)cc1,·,·,5%,16µM*,21µM*,·
CCN(C[C@H]1N[C@@](C)(C(=O)OC)[C@H]2C(=O)N(Cc3ccccc3)C(=O)[C@@H]12)S(=O)(=O)c1ccc(C(C)(C)C)cc1,-18%[9.22 µM],-12,-1%,23µM*,21µM*,10%
NC(=O)C[N+]1(CC#CC(O)(c2ccccc2)c2ccccc2)CCCC1,-3%,-7,4%,-34%,-22%,?
CC(=O)O[C@H]1C[C@@H]2CC[C@@H]3[C@H](CC[C@]4(C)C(=O)CC[C@@H]34)[C@@]2(C)C[C@@H]1OC(C)=O,-5%,12,-6%,?,23µM*,-6%
COc1ccc(C2(c3cccc(O)c3OC)CCN(C(C)=O)CC2)cc1O,-1%,·,·,·,·,26%
O=C(NCc1ccc(Cl)cc1)C(=O)NCC(c1cccnc1)N1CCN(c2ccccc2)CC1 (configuration not stated),·,·,·,7.3µM*,9.2µM*,·
COC(=O)[C@@]1(C)[C@H]2C(=O)N(Cc3ccccc3)C(=O)[C@H]2[C@H]2CN=C(SCc3ccc(Cl)cc3)N21,?,0,-2%,?,?,26%
CS(=O)(=O)c1ccc(C2=C(CNC(=O)c3nccs3)[C@H]3CC[C@@H](C2)N3Cc2ccccc2)cc1,·,-2,·,?,-3%,·
CC(C)CNC(=O)c1c(N)n(Cc2ccc3c(c2)OCO3)c2nc3ccccc3nc12,2.6µM*,?,?,?,?,?
CSCCC(c1nnnn1C1CCCCC1)N1CCC2(CC1)C(=O)NCN2c1ccccc1 (configuration not stated),·,5,·,?,?,·
O=C1NC(=O)N(c2ccc(Cl)cc2)C(=O)/C1=C\c1ccc(Sc2nc3ccccc3[nH]2)o1,-1%,-2,8%,?,16µM*,?
Nc1ccc(S(=O)(=O)NCc2ccccc2)cc1,-4%,·,·,?,-17%,3%
CC1(C)CC(=O)c2cc(OCC(=O)N3CCN(Cc4ccccc4)CC3)ccc2O1,?,0,-18%,-3%,7%,-2%
Oc1ccc2c3c1O[C@H]1c4[nH]c5ccccc5c4C[C@@]4(O)[C@@H](C2)N(CC2CC2)CC[C@]314,?,-61*,?,11%,19%,11%
SMILES,SW480 rerep,IL-1B inflam inh,BCR signal inh,DT40 TDP1 no CPT,TDP1 cell CPT,MCF10A rerep
O=C(NCCO)c1nsnc1NCCCl,1%,47,9%,7%,9%,5%[9.22 µM]
COc1ccc(C(=O)c2sc(Nc3ccccc3)nc2N)cc1OC,?,-98*,?,?,?,?
Nc1ccc2c3c(cccc13)-c1ccccc1-2,9.2µM*,2,·,-25%,2%,2.9µM*
C=CCN(CC=C)C(=O)CCN1CC1C (configuration not stated),-4%,-9,·,?,?,16%
COc1cc2c(cc1OC)C(c1c(O)n(CCc3ccccc3)c(=S)[nH]c1=O)NCC2 (configuration not stated),14%,-24,5%,4%,45%,0%
CSc1cccc(NC(=O)C2CCN(C(=O)c3cnn(-c4ccccc4)c3-n3cccc3)CC2)c1,·,·,·,18µM*,16µM*,·
[O-]c1ccccc1-[n+]1c(-c2ccccc2)cc(-c2ccccc2)cc1-c1ccccc1,3%[9.22 µM],-84*,?,2.1µM*,2.1µM*,?
O=C(Nc1ccccc1)c1cc(C2CCCN(C(=O)C3CC3)C2)on1 (configuration not stated),·,7,·,?,?,·
C[C@H]1COC(=O)[C@H](Cc2ccc(F)cc2)CC/C=C/C[C@@H](CC(=O)N(CCO)Cc2ccccc2)C(=O)N1,-9%,18,-1%,18µM*,23µM*,?
CC(=O)c1cccc(OCC(O)CN2CC=C(c3ccccc3)CC2)c1 (configuration not stated),10%,-2,-1%,16µM*,?,?
C[C@]12CC[C@H](O)C[C@H]1CC[C@@H]1[C@@H]2CC[C@]2(C)[C@@H](c3ccc(=O)oc3)C[C@H]3O[C@]132,·,·,·,15µM*,?,·
O=C1NC(=S)N(c2ccc(F)cc2)C(=O)/C1=C/c1ccco1,·,·,4%,·,·,·

# Screening results: PubChem BioAssay, National Center for Advancing Translational Sciences (NCATS)
